Assay in all cases: NCI-60 one-dose screen, 48 h (100 = growth as untreated, 0 = no growth, -100 = all killed)
What all share (settings): 10 µM unless noted

For assay [1], the system named is T-47D breast.
The subject of assay [2] is BT-549 breast.
For assay [3], the system named is MDA-MB-435 melanoma.
In assay [4] the test system is SW-620 colon.
In assay [5] the test system is MCF7 breast.
The test system of assay [6] is HCT-116 colon.
Assay [7] deals with HCC-2998 colon.
For assay [8], the system named is KM12 colon.

The structures appear in SMILES notation. About 83,000 compounds went through this panel and 20% of them were active in at least one assay; those are over-represented in the sample as a whole.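 Plates (96-well) were seeded with cells, treated with compound at one concentration, and incubated for 48 hours before percent growth was determined.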 Unmarked numbers belong to inactive results. Activity calls are given as the source filed them. Rule for the calls: active = growth percent below 10; inactive = the rest.

As to `CC(C)C1C2=C(NCCN1C(=O)Cc1ccccc1)C(C)(C)N(Cc1ccccc1)C2=O` (configuration not stated), the growth is 91.8% in assay [1]; 99.7% in assay [2]; 99.2% in assay [3]; 92.5% in assay [4]; 95.3% in assay [5]; 91.7% in assay [6]. Further, the values for the growth in assay [7] and in assay [8] were 101% and 107%, respectively.
With `c1ccc(CCSc2ncnc3nc[nH]c23)cc1`, the growth in assay [1] is 74.2%; in assay [2] it was 117%; in assay [3] it was 79.5%; in assay [4], 94.1%; in assay [5], 88.3%; in assay [6], 88.1%. The growth is 97.1% in assay [7] and 93.6% in assay [8].
In the case of `C=C1C(=O)O[C@H]2[C@H]1CC/C(COC(=O)NCCc1c[nH]c3ccc(Cl)cc13)=C\CC[C@@]1(C)O[C@@H]21`, the growth in assay [1] was -40% (active); in assay [2], -52.9% (active); in assay [3], -91.5% (active); in assay [4], -87.4% (active); in assay [5], 8.5% (active); in assay [6], -88.9% (active). Also, the growth in assay [7] was 55.1%; in assay [8] it was 11.3%.
As for `[O-][n+]1ccccc1CCN(O)CCc1cccc[n+]1[O-]`, the growth in assay [1] is 100%; in assay [2], 101%; in assay [3], 105%; in assay [4], 102%; in assay [5] it was 102%; in assay [6], 94.7%. Besides, the figures for the growth in assay [7] and in assay [8] were 109% and 104%, respectively.
As to `CCCCCCOc1ccc(/C=N/Nc2cc(C)nc3ccc(Br)cc23)cc1`, the growth in assay [1] is -11% (active); in assay [2], 106%; in assay [3] it was -87.7% (active); in assay [4], -72.5% (active); in assay [5], -67% (active); in assay [6], -66.4% (active). The growth in assay [7] was -94.5% (active); in assay [8], -84.7% (active).
Turning to `COc1cc2nc(-c3ccc(C(F)(F)F)cc3)cc(OCCCN3CCCCC3)c2cc1OC`, the growth in assay [1] was 35.3%; in assay [2], 39.3%; in assay [3] it was -6.42% (active); in assay [4] it was 30.4%; in assay [5], 36.2%; in assay [6] it was 25.5%. The figures for the growth in assay [7] and in assay [8] were 56% and 36.6%, respectively.
Regarding `COc1cc(NCCCN(CC(C)C)C2CCCC2)c2ncccc2c1`, the growth is 29.9% in assay [1]; 75.6% in assay [2]; 89.2% in assay [3]; 41.4% in assay [4]; 0.473% (active) in assay [5]; 37.8% in assay [6]. Besides, the growth in assay [7] was 92.4%; in assay [8] it was 93%.
In the case of `C=CCn1c(SCC(=O)Nc2ccc(C(=O)/C=C/c3cc(OC)c(OC)c(OC)c3)cc2)nnc1-c1cc(-c2ccc(S(C)(=O)=O)cc2)nc2ccccc12`, the growth in assay [1] is 85.6%; in assay [2], 79.4%; in assay [3], 88.6%; in assay [4], 77%; in assay [5] it was 50.6%; in assay [6], 27.4%. Further, the growth in assay [7] was 111%; in assay [8], 75.2%.
Consider `COc1cccc2c1C(=O)c1c(O)c3c(c(O)c1C2=O)C[C@@](O)(C(=O)CO)C[C@@H]3O[C@H]1C[C@H](N)[C@@H](O)[C@H](C)O1`, for which the growth is 4.43% (active) in assay [1]; -39% (active) in assay [2]; -77.6% (active) in assay [3]; 0.619% (active) in assay [4]; 4.48% (active) in assay [5]; 5.25% (active) in assay [6]. For the same compound, the growth in assay [7] is -22.8% (active); in assay [8], 1.25% (active).
In the case of `O=C1Nc2ccccc2/C1=C\c1cccc(/C=C2/C(=O)Nc3ccccc32)n1`, the growth in assay [1] was -51.6% (active); in assay [2] it was -86.4% (active); in assay [3], -73.6% (active); in assay [4] it was -75.9% (active); in assay [5] it was -69.9% (active); in assay [6], -65.6% (active). Moreover, the results for the growth in assay [7] and in assay [8] were -84.1% (active) and -83.1% (active), respectively.
Take `C#CC(=O)Nc1cccc2c1cc(C)n2-c1nc2c(c(NCc3ccccc3)n1)CCCC2`: the growth is -41.4% (active) in assay [1]; -47.3% (active) in assay [2]; -81.4% (active) in assay [3]; -59.3% (active) in assay [4]; -39.8% (active) in assay [5]; -70.3% (active) in assay [6]. The growth was -89.9% (active) in assay [7] and -27.6% (active) in assay [8].
With `CCCCCN1C=C/C(=C\C(=O)N(C)c2ccc(Br)cc2)c2ccccc21`, the growth in assay [1] was 84.3%; in assay [2], 108%; in assay [3], 101%; in assay [4], 94.4%; in assay [5] it was 91%; in assay [6] it was 80.7%. The figures for the growth in assay [7] and in assay [8] were 102% and 103%, respectively.
Consider `COc1nc(N)nc(-n2c(-c3ccc(C)cc3)nc3ccccc32)c1NCc1ccc(C)cc1`, for which the growth in assay [1] is 79%; in assay [2], 101%; in assay [3] it was 102%; in assay [4], 98.1%; in assay [5], 91.8%; in assay [6], 84.5%. The growth in assay [7] is 103%; in assay [8], 89.6%.
Consider `COc1cc(C(=O)c2cnc(-c3ccc4cc[nH]c4c3)[nH]2)cc(OC)c1OC`, for which the growth in assay [1] is 59%; in assay [2], 42.9%; in assay [3], -28.4% (active); in assay [4], 19.2%; in assay [5] it was 11.3%; in assay [6], -6.9% (active). Further, the growth in assay [7] was 6.12% (active); in assay [8], -9.92% (active).
Regarding `CN1C2CCC1CN(c1cnc(C(=O)Nc3cc(F)cc4cccnc34)cn1)C2`, the growth was 36% in assay [1]; 70.7% in assay [2]; 55.9% in assay [3]; 36.2% in assay [4]; 5.77% (active) in assay [5]; 18.8% in assay [6]. The growth in assay [7] was 83.1%; in assay [8] it was 76.9%.
Turning to `COc1ccc(C(O)c2cc3c(N)c(C(=O)Nc4ccccc4)sc3nc2C)cc1` (configuration not stated), the growth in assay [1] is 51.7%; in assay [2], 31.6%; in assay [3], -15.1% (active); in assay [4] it was 19.3%; in assay [5], 13.4%; in assay [6], 6.95% (active). For the same compound, the growth in assay [7] was 9.2% (active); in assay [8], 3.05% (active).
Turning to `CN1CCN(C(=O)[C@]2(C)CC[C@]3(C)CC[C@]4(C)C(=CC(=O)[C@@H]5[C@@]6(C)CCC(=O)NC(C)(C)[C@@H]6CC[C@]54C)[C@@H]3C2)CC1`, the growth was 79.9% in assay [1]; 87.2% in assay [2]; 100% in assay [3]; 96.4% in assay [4]; 91.8% in assay [5]; 93.1% in assay [6]. In addition, the growth in assay [7] is 113%; in assay [8] it was 98.1%.
With `Brc1ccc(C2CC(c3cccc(Nc4ccncc4)c3)=NN2c2ccccc2)cc1` (configuration not stated), the growth in assay [1] was 87.8%; in assay [2], 84%; in assay [3], 70.5%; in assay [4], -33.1% (active); in assay [5], 24.5%; in assay [6] it was 77.4%. In addition, the growth in assay [7] was 19.2%; in assay [8], 46.9%.
Consider `CC(C)(O)C1CCCN1C(=O)c1ccccc1I` (configuration not stated), for which the growth was 85.7% in assay [1]; 133% in assay [2]; 93.2% in assay [3]; 95.4% in assay [4]; 91.6% in assay [5]; 68.9% in assay [6]. Moreover, the growth was 112% in assay [7] and 94.3% in assay [8].
`Cc1cc(C)n(Nc2nc3ccccc3[nH]c2=O)c(=O)c1C#N`: the growth is 86% in assay [1]; 106% in assay [2]; 103% in assay [3]; 98.5% in assay [4]; 82.6% in assay [5]; 96.1% in assay [6]. Also, the growth in assay [7] was 103%; in assay [8] it was 92.9%.
As for `COc1ccccc1OCC(=O)N1CCCCCC1`, the growth in assay [1] is 103%; in assay [2], 129%; in assay [3], 101%; in assay [4], 100%; in assay [5] it was 92.8%; in assay [6], 123%. The growth was 108% in assay [7] and 97.3% in assay [8].
Turning to `CO[C@@H]1[C@H](N(C)C(=O)c2ccccc2)C[C@@H]2O[C@]1(C)n1c3ccccc3c3c4c(c5c6ccccc6n2c5c31)C(=O)NC4=O`, the growth in assay [1] is 40.5%; in assay [2], 45%; in assay [3], 45.9%; in assay [4] it was 18.6%; in assay [5] it was 42%; in assay [6], 25.8%. In addition, the growth in assay [7] is 61.9%; in assay [8], 21.8%.
Regarding `O=C(Cc1ccc(/C=C/C(=O)c2ncc[nH]2)cc1)Nc1ccc(C(F)(F)F)cc1`, the growth was 29.2% in assay [1]; 44% in assay [2]; -1.95% (active) in assay [3]; -16.1% (active) in assay [4]; 10.3% in assay [5]; -58.7% (active) in assay [6]. The growth was 59.3% in assay [7] and -41.3% (active) in assay [8].
For the compound `COc1ccccc1Nc1cc(O)c2c(=O)cc(-c3ccccc3)oc2c1`, the growth is 31.4% in assay [1]; 40.9% in assay [2]; -24.3% (active) in assay [3]; 20.8% in assay [4]; 17.3% in assay [5]; 14.1% in assay [6]. For the same compound, the growth in assay [7] was 71.9%; in assay [8], 36.2%.
Take `CSc1nnc2c(=O)n(C)c(=O)n(C)c2n1`: the growth in assay [1] is 97.5%; in assay [2], 96.4%; in assay [3], 95.2%; in assay [4], 96.1%; in assay [5], 97.8%; in assay [6], 106%. Moreover, the growth is 105% in assay [7] and 93.6% in assay [8].
For the compound `C#Cc1cccc(NC(=O)Nc2ccc(NC(=O)CCl)cc2)c1`, the growth in assay [1] is -40.2% [8.25 µM] (active); in assay [2], -64.2% [8.25 µM] (active); in assay [3], 21.7% [8.25 µM]; in assay [4], -61.7% [8.25 µM] (active); in assay [5] it was 14.1% [8.25 µM]; in assay [6], -0.386% [8.25 µM] (active). Further, the growth in assay [7] was 82.6% [8.25 µM]; in assay [8] it was -27.2% [8.25 µM] (active).
On to `COc1ccc2c(Nc3ccc(NS(C)(=O)=O)cc3)c3ccccc3nc2c1`, for which the growth in assay [1] was 2.85% (active); in assay [2] it was 49.9%; in assay [3], -11.1% (active); in assay [4], -31% (active); in assay [5], 11.1%; in assay [6], 2.19% (active). Moreover, the values for the growth in assay [7] and in assay [8] were -60.9% (active) and -13.2% (active), respectively.
As to `CN1C(=O)N(C)C2NC(N/N=C/c3ccccc3)=NC21` (configuration not stated), the growth is 90.6% in assay [1]; 100% in assay [2]; 99.6% in assay [3]; 102% in assay [4]; 98.2% in assay [5]; 95.6% in assay [6]. Moreover, the growth in assay [7] is 103%; in assay [8], 108%.
For the compound `CC(=O)O[C@]1(C(C)=O)CC[C@H]2[C@@H]3C=C(Cl)C4=CC(=O)CC[C@]4(C)[C@H]3CC[C@@]21C`, the growth in assay [1] is 97.1%; in assay [2], 94.5%; in assay [3], 113%; in assay [4], 115%; in assay [5], 112%; in assay [6] it was 96.7%. In addition, the growth was 103% in assay [7] and 109% in assay [8].

(Values after PubChem BioAssay (NCI).)
